# DT40 TDP1 CPT: qHTS for Inhibitors of human tyrosyl-DNA phosphodiesterase 1 (TDP1): qHTS in cells in presence of CPT; chicken DT40 Tdp1-/-;hTDP1 cells + 20 nM CPT, ATP luminescence, 48 h; Potency, µM (highest dose often 46.2 µM), without a hit: at the top dose activity change, negative = growth inhibition, hits mostly inhibitors; 420,000 compounds, 12% hits; AID 686979, 2013; further: potency means the concentration at half of the fitted maximal effect; nearly all actives have a fitted effect of over 55% in size
#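 Chicken DT40 Tdp1-/- cells complemented with human TDP1, 400 cells/well, exposed to compounds plus 20 nM camptothecin for at least 48 h at 37 C; viability read as ATP content by CellTiter-Glo luminescence.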
# IL-1B inflam inh: qHTS for Inhibitors of Inflammasome Signaling: IL-1-beta AlphaLISA Primary Screen. THP-1 LPS/ATP IL-1B secretion, AlphaLISA, 16 h; stronger effect = lower value. activity change, % at 57.5 µM. 360,000 compounds, 4.7% hits; in the data active means activity change below about -50%; inconclusive means mostly about -30% to -49%
#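 Secreted IL-1B measured by AlphaLISA bead assay after 16 h compound exposure of THP-1 cells; compounds (final up to 57.5 uM) added 1 h before LPS (250 ng/mL) and ATP (1.25 mM) stimulation; lower signal means less secretion.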
# TDP1 cell noCPT: qHTS for Inhibitors of human tyrosyl-DNA phosphodiesterase 1 (TDP1): qHTS in cells in absence of CPT; DT40 Tdp1-/- hTDP1 cells, no CPT, ATP luminescence, 48 h; Potency, µM (titrated, usually from 46.2 µM), inactives show at the top dose activity change, negative = growth inhibition, most hits filed as inhibitors; 420,000 compounds, 15% hits; AID 686978, 2013; further: potency means the concentration at half of the fitted maximal effect; nearly all actives have a fitted effect of over 55% in size
#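 Growth kinetics read by CellTiter-Glo luminescence after ≥48 hr at 37 °C. Cells: DT40 Tdp1-/- stably carrying human TDP1, 400 per well, compound exposure in the absence of CPT (DMSO vehicle).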
# HT1080-NT tox: qHTS for induction of synthetic lethality in tumor cells producing 2HG: qHTS for the HT-1080-NT fibrosarcoma cell line; Potency, µM (doses to about 46.1 µM), for inactives: top-dose activity, negative = less viability, usual class: cytotoxic; HT-1080-NT fibrosarcoma viability, CellTiter-Glo ATP luminescence, 48 h; 360,000 compounds, 1.6% hits;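 further: NT is the 2HG producing partner of a matched IDH1 knockdown line; potency means the concentration at half of the fitted maximal effect; 0% = DMSO-treated cells and -100% = media-only wells without cells; nearly all actives have a fitted effect of over 55% in size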
#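 HT-1080-NT; 750 cells/well; 5% FBS RPMI; 48 h compound, 37 degrees C; CellTiter-Glo luminescence; curve fitting and curve-class assignment.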
# HT1080 IDH1KD tx: qHTS for induction of synthetic lethality in tumor cells producing 2HG: qHTS for the HT-1080-IDH1KD cell line; HT-1080 IDH1 knockdown viability, ATP luminescence, 48 h; 360,000 compounds, 2% hits; Potency, µM (highest dose often 46.1 µM), for the others: top-dose activity, negative = toxicity, actives largely listed as cytotoxic;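 further: potency means the concentration at half of the fitted maximal effect; 0% = DMSO wells and -100% = cell-free medium wells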
#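 After a 2 h attachment period, IDH1KD HT-1080 cells took pin-transferred compound for 48 h at 37 °C; ATP-based luminescence after 10 min room-temperature reagent incubation reported viability.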
# Active calls of the source: *; ? = inconclusive; . = not tested or not shown; [ ] = another dose, or the depositor's remark. Shown are actives, neighbours in structure and some others; about 19% of the full set was active somewhere. Unless noted, the call rests on the fitted dose curve; in most records, active means well fitted curve in the direction sought with a large enough effect; inconclusive means small, poorly fitted or top-dose-only effect, or another doubt; inactive means no such curve, though single readings can be large; an effect the other way counts as inactive or inconclusive. Unless noted, on the % scale 0 is the no-effect control and ±100 the full control effect.
SMILES,DT40 TDP1 CPT,IL-1B inflam inh,TDP1 cell noCPT,HT1080-NT tox,HT1080 IDH1KD tx
CC1CCCN(C(C(=O)NC2CCCCC2)c2cc3c(cc2[N+](=O)[O-])OCO3)C1 (stereo not given),?,-59*,?,-5%,-5%
O=C(CNC(=O)c1ccc(Br)o1)Nc1cccc(S(=O)(=O)N2CCOCC2)c1,2%,15,2%,3%,1%
COc1ccc(/C=N/Nc2nc(N3CCCC3)nc(N3CCCC3)n2)cc1O,-22%,10,?,-7%,-9%
COc1cccc(C2=NOC(C(=O)Nc3c(C)n(C)n(-c4ccccc4)c3=O)C2)c1 (stereo not given),-8%,-14,1%,9%,24%
Cc1onc(-c2ccccc2Cl)c1C(=O)N(C)CC(=O)Nc1ccc(F)c(F)c1F,?,4,?,3%,1%
CSc1nccc(-c2nn(-c3ccc(C)cc3)ccc2=O)n1,7.3µM*,146,5.8µM*,?,8.2µM*
Cc1cccc(N2CCN(C(=O)CCNS(=O)(=O)c3ccc4c(c3)CCN4C(=O)C3CC3)CC2)c1C,18µM*,.,18µM*,.,.
O=C(O)c1cc(-c2ccc(/C=C3\NC(=O)N(c4ccc(Cl)cc4)C3=O)o2)ccc1Cl,-7%,-11,-11%,5%,0%
COc1ccc2oc(C(=O)OCC(=O)NC3(C#N)CCCC3)c(C)c2c1,-4%,9,-11%,1%,2%
COc1ccc(S(=O)(=O)Nc2ccc(C(N)=O)cc2)cc1C(=O)N1CCCCCC1,1%,1,-15%,10%,13%
Cc1cc(Cl)ccc1OC(C)C(=O)OCC(=O)c1ccc[nH]1 (stereo not given),-29%,15,0%,7%,20%
NC(=O)c1ccccc1NC(=O)/C=C/c1c(Cl)cccc1Cl,?,-22,18µM*,-28%,?
COc1ccc(S(=O)(=O)N2CCCCCC2)cc1C(=O)N1CCN(c2ccccc2O)CC1,15µM*,-7,?,10%,8%
COc1ccc(N2CCN(S(=O)(=O)c3ccc4c(c3)CC(C)N4C(C)=O)CC2)cc1 (stereo not given),6.5µM*,.,?,.,.
COc1cc(Cl)cc(/C=C/c2ccc3cccc(O)c3n2)c1OC,?,34,23µM*,5%,0%
CC(=O)Nc1nonc1-c1nnc(SCC(=O)Nc2c(C)cccc2C)n1-c1ccccc1,?,.,-29%,.,.
O=C1c2[nH]c3ccccc3c2CC1N1C(=O)c2ccccc2C1=O (stereo not given),-14%,-7,?,16%,18%
COc1ccc(OCCn2c(=N)n(CCO)c3ccccc32)cc1,-18%,-16,?,-5%,-10%
O=C(NCCc1ccccc1Cl)c1ccc2nc3ccccc3c(=O)n2c1,15µM*,-19,?,4%,1%
COCc1ccc(CN2Cc3ccccc3OC(c3ccccc3OC)C2)o1 (stereo not given),-11%[9.04 µM],.,-9%,.,.
CC(=O)N1C[C@H]2CON(C)[C@H]2C[C@H]1c1ccccc1,0%,0,4%,?,8%
COc1cccc(C2c3[nH]c4ccccc4c3CCN2Cc2cnc(C)s2)c1OC (stereo not given),?,-8,15µM*,?,?
Cn1cc(S(=O)(=O)N2CCCCC2)cc1C(=O)NCc1ccc(Cl)cc1,18µM*,.,?,.,.
O=[N+]([O-])c1ccc(Nc2ccc(Cl)cc2)nc1,-7%,-57*,-14%,-21%,?
CCOC(=O)c1cc(C)n(CC2CCC(C(=O)Nc3ccccc3OC)CC2)c1C (stereo not given),18µM*,.,?,.,.
Cc1cccc(CN2CCN(CC(=O)NCCCN3CCN(c4ccc(F)cc4)CC3)C2=O)c1,11µM*,-56*,?,-20%,?
COc1cc(C(=O)Nc2nnc(C)s2)c([N+](=O)[O-])cc1OC,14%,29,4%,2%,12%
N#Cc1ccc(CN2CC[C@@]3(CCCN(C(=O)c4ccncc4)C3)C2)cc1,8%,.,1%,.,.
